From the supplement of paper PMC9337992
± gives the standard deviation of the averaged measurements.

system: MDAMB468; experiment: cell proliferation (confluence) relative to DMSO control; higher = less growth inhibition; settings: 5 uM; 6 d
Experimental: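 Epigenetic chemical probe screen: 15 TNBC cell lines, 500 cells per well in 384-well plates, treated with 5 uM of each of 36 SGC probes for 6 d. Confluency was imaged by IncuCyte ZOOM and normalised to DMSO control wells. Four replicate wells per compound.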

SMILES	cell proliferation [%]
COc1cc(C(=O)N2CC[C@@H](O)[C@@H](N)C2)cc2nc(-c3cc4ccccc4n3CC3CC3)n(C)c12	45.6 ± 5
c1ccc([C@@H]2C[C@H]2NC2CCNCC2)cc1	79 ± 12
O=C(O)CNC(=O)c1c(O)c2ccccc2n(Cc2ccccc2)c1=O	77.3 ± 4.1
